# Results: PubChem BioAssay AID1159580 (chemical genetic matrix, 2015)
# Among all 5,500 compounds or so, about 2,000 (36%) were called active. About 18% were inconclusive and are not listed. The list shows a part of the results. A number with no mark means an inactive call. Rule as the data show it: active = normalized growth mostly below about 0.91 (no sharp cut-off); inconclusive = no clear call, values can overlap the other calls; inactive = mostly above about 0.92.
# Assay: chemical genetic growth profiling, strain panel (AID 1159580);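 also: tested at 20 µM; growth read once vehicle control cultures reached saturation at 30 °C; 1 = growth at the plate median or of vehicle wells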
# Details: growth OD
smiles,measurement,setting,value
COc1ccc(C(c2ccc(OC)cc2)C(Cl)(Cl)Cl)cc1,normalized growth,"S. cerevisiae deletion strains, locus YJR043C, strain POL32, stronger effect = lower value",0.987
same,normalized growth,"S. cerevisiae deletion strains, locus YJR075W, strain HOC1, stronger effect = lower value",1.01
same,normalized growth,"S. cerevisiae deletion strains, locus YKL009W, strain mrt4, stronger effect = lower value",0.949
same,normalized growth,"S. cerevisiae deletion strains, locus YKL068W, stronger effect = lower value",0.995
same,normalized growth,"S. cerevisiae deletion strains, locus YKL085W, strain MDH1 (second series), stronger effect = lower value",0.999
same,normalized growth,"S. cerevisiae deletion strains, locus YKL085W, strain MDH1, stronger effect = lower value",0.999
same,normalized growth,"S. cerevisiae deletion strains, locus YKL160W, strain elf1, stronger effect = lower value",1
same,normalized growth,"S. cerevisiae deletion strains, locus YKL190W, strain CNB1, stronger effect = lower value",1.01
same,normalized growth,"S. cerevisiae deletion strains, locus YKR001C, strain vps1, stronger effect = lower value",0.966
same,normalized growth,"S. cerevisiae deletion strains, locus YKR026C, strain gcn3, stronger effect = lower value",1.01
same,normalized growth,"S. cerevisiae deletion strains, locus YKR091W, strain srl3, stronger effect = lower value",1.02
same,normalized growth,"S. cerevisiae deletion strains, locus YLL001W, strain dnm1, stronger effect = lower value",1.01
same,normalized growth,"S. cerevisiae deletion strains, locus YLL026W, stronger effect = lower value",1.02
same,normalized growth,"S. cerevisiae deletion strains, locus YLL041C, strain sdh2, stronger effect = lower value",1.02
same,normalized growth,"S. cerevisiae deletion strains, locus YLR027C, strain aat2, stronger effect = lower value",1.02
same,normalized growth,"S. cerevisiae deletion strains, locus YLR039C, strain RIC1, stronger effect = lower value",1.01
same,normalized growth,"S. cerevisiae deletion strains, locus YLR058C, strain SHM2, stronger effect = lower value",0.994
same,normalized growth,"S. cerevisiae deletion strains, locus YLR102C, strain apc9, stronger effect = lower value",0.99
same,normalized growth,"S. cerevisiae deletion strains, locus YLR221C, strain rsa3, stronger effect = lower value",0.981
same,normalized growth,"S. cerevisiae deletion strains, locus YLR258W, strain gsy2, stronger effect = lower value",1.01
same,normalized growth,"S. cerevisiae deletion strains, locus YLR262C, strain YPT6 (second series), stronger effect = lower value",0.856 (active)
same,normalized growth,"S. cerevisiae deletion strains, locus YLR262C, strain YPT6, stronger effect = lower value",1.03
same,normalized growth,"S. cerevisiae deletion strains, locus YLR268W, strain sec22, stronger effect = lower value",0.997
same,normalized growth,"S. cerevisiae deletion strains, locus YLR320W, strain mms22, stronger effect = lower value",0.963
same,normalized growth,"S. cerevisiae deletion strains, locus YLR330W, strain CHS5, stronger effect = lower value",0.998
same,normalized growth,"S. cerevisiae deletion strains, locus YLR342W, strain FKS1 (second series), stronger effect = lower value",0.975
same,normalized growth,"S. cerevisiae deletion strains, locus YLR342W, strain FKS1, stronger effect = lower value",1.01
same,normalized growth,"S. cerevisiae deletion strains, locus YLR357W, strain rsc2, stronger effect = lower value",1.03
same,normalized growth,"S. cerevisiae deletion strains, locus YLR370C, strain arc18, stronger effect = lower value",1.01
same,normalized growth,"S. cerevisiae deletion strains, locus YLR371W, strain rom2, stronger effect = lower value",0.972
same,normalized growth,"S. cerevisiae deletion strains, locus YLR384C, strain iki3, stronger effect = lower value",0.996
same,normalized growth,"S. cerevisiae deletion strains, locus YLR418C, strain cdc73, stronger effect = lower value",0.993
same,normalized growth,"S. cerevisiae deletion strains, locus YML016C, strain PPZ1, stronger effect = lower value",0.993
same,normalized growth,"S. cerevisiae deletion strains, locus YML032C, strain rad52, stronger effect = lower value",0.975
same,normalized growth,"S. cerevisiae deletion strains, locus YML120C, strain ndi1, stronger effect = lower value",1.02
same,normalized growth,"S. cerevisiae deletion strains, locus YML124C, strain tub3, stronger effect = lower value",0.983
same,normalized growth,"S. cerevisiae deletion strains, locus YMR058W, strain fet3, stronger effect = lower value",1.01
same,normalized growth,"S. cerevisiae deletion strains, locus YMR078C, strain ctf18, stronger effect = lower value",0.988
same,normalized growth,"S. cerevisiae deletion strains, locus YMR125W, strain sto1, stronger effect = lower value",1
same,normalized growth,"S. cerevisiae deletion strains, locus YMR129W, stronger effect = lower value",1.01
same,normalized growth,"S. cerevisiae deletion strains, locus YMR205C, strain PFK2, stronger effect = lower value",0.985
same,normalized growth,"S. cerevisiae deletion strains, locus YMR223W, strain ubp8, stronger effect = lower value",0.966
same,normalized growth,"S. cerevisiae deletion strains, locus YMR231W, strain pep5, stronger effect = lower value",1
same,normalized growth,"S. cerevisiae deletion strains, locus YMR263W, strain SAP30, stronger effect = lower value",1.01
same,normalized growth,"S. cerevisiae deletion strains, locus YMR307W, strain GAS1, stronger effect = lower value",0.892
same,normalized growth,"S. cerevisiae deletion strains, locus YNL067W, strain RPL9B, stronger effect = lower value",0.999
same,normalized growth,"S. cerevisiae deletion strains, locus YNL071W, strain lat1, stronger effect = lower value",0.999
same,normalized growth,"S. cerevisiae deletion strains, locus YNL128W, strain TEP1, stronger effect = lower value",0.992
same,normalized growth,"S. cerevisiae deletion strains, locus YNL153C, strain GIM3, stronger effect = lower value",0.998
same,normalized growth,"S. cerevisiae deletion strains, locus YNL209W, strain ssb2, stronger effect = lower value",1
same,normalized growth,"S. cerevisiae deletion strains, locus YNL233W, strain BNI4, stronger effect = lower value",1
same,normalized growth,"S. cerevisiae deletion strains, locus YNL248C, strain rpa49, stronger effect = lower value",1.01
same,normalized growth,"S. cerevisiae deletion strains, locus YNL250W, strain rad50, stronger effect = lower value",0.992
same,normalized growth,"S. cerevisiae deletion strains, locus YNL271C, strain bni1, stronger effect = lower value",0.988
same,normalized growth,"S. cerevisiae deletion strains, locus YNL298W, strain CLA4, stronger effect = lower value",0.977
same,normalized growth,"S. cerevisiae deletion strains, locus YNL307C, strain MCK1, stronger effect = lower value",0.964
same,normalized growth,"S. cerevisiae deletion strains, locus YNL322C, strain KRE1 (second series), stronger effect = lower value",0.985
same,normalized growth,"S. cerevisiae deletion strains, locus YNL322C, strain KRE1, stronger effect = lower value",1.01
same,normalized growth,"S. cerevisiae deletion strains, locus YNR049C, strain mso1, stronger effect = lower value",1.01
same,normalized growth,"S. cerevisiae deletion strains, locus YNR052C, strain pop2, stronger effect = lower value",0.96
same,normalized growth,"S. cerevisiae deletion strains, locus YOL006C, strain TOP1, stronger effect = lower value",1.02
same,normalized growth,"S. cerevisiae deletion strains, locus YOL012C, strain htz1",0.957
same,normalized growth,"S. cerevisiae deletion strains, locus YOL147C, strain pex11, stronger effect = lower value",0.985
same,normalized growth,"S. cerevisiae deletion strains, locus YOR001W, strain rrp6, stronger effect = lower value",0.987
same,normalized growth,"S. cerevisiae deletion strains, locus YOR061W, strain CKA2, stronger effect = lower value",1.01
same,normalized growth,"S. cerevisiae deletion strains, locus YOR069W, strain VPS5, stronger effect = lower value",0.992
same,normalized growth,"S. cerevisiae deletion strains, locus YOR070C, strain gyp1, stronger effect = lower value",1.02
same,normalized growth,"S. cerevisiae deletion strains, locus YOR080W, strain dia2, stronger effect = lower value",1.01
same,normalized growth,"S. cerevisiae deletion strains, locus YOR083W, strain WHI5, stronger effect = lower value",1
same,normalized growth,"S. cerevisiae deletion strains, locus YOR106W, strain vam3, stronger effect = lower value",0.967
same,normalized growth,"S. cerevisiae deletion strains, locus YOR136W, strain idh2, stronger effect = lower value",0.972
same,normalized growth,"S. cerevisiae deletion strains, locus YOR144C, strain elg1, stronger effect = lower value",0.982
same,normalized growth,"S. cerevisiae deletion strains, locus YOR184W, strain ser1, stronger effect = lower value",0.962
same,normalized growth,"S. cerevisiae deletion strains, locus YOR265W, strain rbl2, stronger effect = lower value",1.01
same,normalized growth,"S. cerevisiae deletion strains, locus YOR270C, strain vph1, stronger effect = lower value",0.982
same,normalized growth,"S. cerevisiae deletion strains, locus YOR290C, strain snf2, stronger effect = lower value",0.984
same,normalized growth,"S. cerevisiae deletion strains, locus YOR316C, strain cot1, stronger effect = lower value",0.995
same,normalized growth,"S. cerevisiae deletion strains, locus YPL051W, strain arl3, stronger effect = lower value",0.978
same,normalized growth,"S. cerevisiae deletion strains, locus YPL055C, strain LGE1, stronger effect = lower value",0.996
same,normalized growth,"S. cerevisiae deletion strains, locus YPL078C, strain atp4, stronger effect = lower value",1.02
same,normalized growth,"S. cerevisiae deletion strains, locus YPL106C, strain sse1, stronger effect = lower value",1.06
same,normalized growth,"S. cerevisiae deletion strains, locus YPL240C, strain hsp82, stronger effect = lower value",1.01
same,normalized growth,"S. cerevisiae deletion strains, locus YPL241C, strain CIN2, stronger effect = lower value",1
same,normalized growth,"S. cerevisiae deletion strains, locus YPR119W, strain clb2, stronger effect = lower value",0.998
same,normalized growth,"S. cerevisiae deletion strains, locus YPR141C, strain kar3, stronger effect = lower value",0.994
same,normalized growth,"S. cerevisiae deletion strains, locus YPR163C, strain tif3, stronger effect = lower value",0.97
same,normalized growth,"S. cerevisiae deletion strains, locus YPR167C, strain met16, stronger effect = lower value",0.991
same,normalized growth,"S. cerevisiae deletion strains, strain wtn01, stronger effect = lower value",1
same,normalized growth,"S. cerevisiae strains, strain wild type, stronger effect = lower value",1
